According to PubChem BioAssay AID1851 (National Center for Advancing Translational Sciences (NCATS), 2009):
Values joined by “and” are separate entries in the source; they are usually repeats but may differ in a detail not shown here. Identical values can stand only once. The campaign covered roughly 16,000 compounds. About 4,000 (25%) were called active. About 26% were inconclusive and are not listed. Calls follow the shape of the dose curve; as a rule, active = well fitted curve in the direction sought with a large enough effect; inconclusive = small, poorly fitted or top-dose-only effect, or effect the other way; inactive = no such curve, though single readings can be large or run the other way. These entries were drawn from the full list. Some compounds were tested as several samples or in several runs, with calls that do not always agree.

Target: Cytochrome P450 2C9 (Homo sapiens) (UniProt P11712)
Assay: Cytochrome panel assay with activity outcomes
Conditions: recombinant CYP, pro-luciferin dealkylation, luminescence, p450-cyp2c9; series mostly up to 57.1 µM; activity, negative = inhibition: at the top concentration
Protocol: The P450 gene superfamily is involved in the metabolism and clearance of xenobiotics. This assay used various human CYP P450 isozymes to measure the dealkylation of various pro-luciferin substrates to luciferin. The luciferin is then measured by luminescence after the addition of a luciferase detection reagent. Pro-luciferin substrate concentration in the assay was equal to its KM for its CYP P450 isozyme. Inhibitors and some substrates limit the production of luciferin, and decrease measured luminescence.
NCGC Assay Protocol Summary:
1, Reagent, 2 uL, Isozyme and Pro-Luciferin
2, Library compounds, 23 nl, 40 uM to 0.24 nM dilution series
3, Controls, 23 nl, Isozyme specific inhibitor
4, Reagent, 2 uL, NADPH regeneration solution
5, Incubation time, 60 min, Isozyme specific temperature
6, Reagent, 4ul, Detection reagent
7, Incubation time, 20 min, Isozyme specific temperature
8, Detection, 1 sec, ViewLux luminescent read
The luciferase-based P450-GloTM Screening Systems were obtained from Promega (Madison, WI) for CYP 1A2 (V9770), CYP 2C9 (V9790), CYP2 C19 (V9880), CYP 2D6 (V9890), and CYP 3A4 Luciferin-PPXE (V9910) and were adapted for 1,536-well microplates and an automated protocol. The control compounds furafylline for 1A2 (F124), sulfaphenazole for CYP 2C9 (S0758), ketoconazole for CYP 2C19 (K1003), quinidine for 2D6 (Q3625), and ketoconazole for 3A4 (K1003) were purchased from Sigma Aldrich (St. Louis, MO). Recombinant P450 enzymes were obtained from baculovirus constructs expressed in insect cells (BD/Gentest).
Medium-binding white solid Kalypsys plates used. Mixtures kept on ice. 1A2: 10 nM 1A2, 100 uM Luc-ME, 100 mM KPO4; 2C9: 10 nM 2C9, 100 uM Luc-H, 25 mM KPO4; 2C19: 5 nM 2C19, 10 uM Luc-H EGE, 50 mM KPO4; 2D6: 5 nM 2D6, 30 uM Luc-ME EGE, 100 mM KPO4; 3A4: 10 nM, 25 uM Luc-PPXE. All amounts are reflected in their final concentration, working concentration is 2x.
NADPH regeneration solution: 1.3 mM NADP+, 3.3 mM glucose-6-phosphate, 3.3 mM MgCl2, 0.4 U/mL glucose-6-phosphate dehydrogenase for all isozymes, 200 mM KPO4 for 3A4. Mixture prepared at RT but kept on ice during automated run.
RT incubation in auxilliary plate hotel for 1A2, 2D6, and 3A4; 37C for 2C9 and 2C19.
Keywords: P450, CYP1A2, CYP2C19, CYP2C9, CYP2D6, CYP3A4, Luciferase, MLSMR, MLSCN, NIH Roadmap, qHTS, NCGC
% is scaled to controls: 0 for no effect and ±100 for the full control effect.

Cytochrome P450 2C9 (Homo sapiens), sequence (P11712 whole entry, looked up): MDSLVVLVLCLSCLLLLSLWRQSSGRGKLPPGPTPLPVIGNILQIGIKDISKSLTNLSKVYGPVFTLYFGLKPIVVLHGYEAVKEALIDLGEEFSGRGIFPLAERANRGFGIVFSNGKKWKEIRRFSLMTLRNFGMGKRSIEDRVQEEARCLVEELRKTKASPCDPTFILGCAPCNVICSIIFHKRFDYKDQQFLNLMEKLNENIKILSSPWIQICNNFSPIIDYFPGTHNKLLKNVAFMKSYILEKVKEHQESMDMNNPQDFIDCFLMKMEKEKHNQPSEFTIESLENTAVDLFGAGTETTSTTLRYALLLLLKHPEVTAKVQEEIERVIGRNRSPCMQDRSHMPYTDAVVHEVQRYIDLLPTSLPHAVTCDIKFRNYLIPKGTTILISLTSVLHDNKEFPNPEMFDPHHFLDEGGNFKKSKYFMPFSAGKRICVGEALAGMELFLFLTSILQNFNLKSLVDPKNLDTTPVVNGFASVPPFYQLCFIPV

SMILES	activity, negative = inhibition	AC50
C[C@]12CC[C@H](O)C[C@@H]1CC[C@H]1[C@H]2CC[C@]2(C)[C@H](C(=O)CO)CC[C@@H]12	–	25100 nM (active)
Oc1ccc2c3c1O[C@@H]1c4[nH]c5c(c4C[C@@]4(O)[C@@H](C2)N(CC2CC2)CC[C@]314)C[C@]1(O)[C@@H]2Cc3ccc(O)c4c3[C@@]1(CCN2CC1CC1)[C@H]5O4	12.7% (inactive)	–
CN1C2CCC1CC(OC(=O)c1ccc(Cl)cc1)C2 (stereo not given)	0.397% (inactive)	–
NC[C@@H](Cc1ccccc1)P(=O)(O)O	22.3% [at 11.4 µM] (inactive)	–
c1cncc([C@@H]2CCCCN2)c1	inactive	–
CN1CCN(c2ncc3ncc(=O)n(C)c3n2)CC1	-1.78% (inactive)	–
C[C@@]12C(=O)OC(=O)[C@]1(C)[C@H]1CC[C@@H]2O1	inactive	–
CCCN1CCC[C@@H]2Cc3nc(N)ncc3C[C@H]21	-20.2% (inactive)	–
CC[C@@H](CO)NC(=O)[C@H]1C=C2c3cccc4c3c(cn4C)C[C@H]2N(C)C1	-29.9% (inactive)	–
CCc1ccccc1NC(=S)NC1CC2CCC(C1)N2Cc1ccco1 (stereo not given)	inactive	–
COC(=O)[C@@H]1c2cc3c(c(O)c2[C@@H](O)C[C@]1(C)O)C(=O)c1c(O)cc2c(c1C3=O)O[C@H]1O[C@@]2(C)[C@@H](O)[C@H](N(C)C)[C@H]1O	-12.9% [at 11.4 µM] (inactive)	–
CN(C)C(=O)Oc1cc(OC(=O)N(C)C)cc([C@@H](O)CNC(C)(C)C)c1	-9.69% [at 25.6 µM] (inactive)	–
C=CCN1C(=O)c2ccccc2Sc2ccc(C(=O)N3CCC4(CC3)OCCO4)cc21	–	1260 nM (active)
N=C1c2ccccc2CN1NC(=O)c1ccc(Cl)cc1	-1.51% (inactive)	–
CCOC(=O)Cn1cc(C(=O)c2ccccc2F)c2ccccc21	–	7080 nM (active)
COc1cc2c(cc1OC)[C@@]13CCN4C=C5CCO[C@H]6CC(=O)N2[C@@H]1[C@@H]6[C@H]5C[C@H]43	-3.46% [at 11.4 µM] (inactive)	–
Cc1cc(OC(=O)CCCNC(=O)OC(C)(C)C)c2c3c(c(=O)oc2c1)CCC3	–	11200 nM (active)
[N-]=[N+]=CC(=O)CC[C@H](N)C(=O)O	26.7% [at 11.4 µM] (inactive)	–
O=C(Nc1ccccc1)N1CC2(CCN(C(=O)Oc3ccccc3)CC2)C1	-15.7% (inactive)	–
CO[C@@H]1CC=C2CCN3CCC4=C(CC(=O)OC4)[C@]23C1	11.3% (inactive)	–
CN1CC[C@@]2(CCCN(C(=O)c3ccncc3)C2)C1	2.79% (inactive)	–
O=[As](O)(O)c1ccc(N=Nc2ccc(O)cc2)cc1	-6.31% [at 11.4 µM] (inactive)	–
CC1=C2C(=O)[C@@H]3[C@@H](CC=C4C[C@@H](O)CC[C@@]43C)[C@H]2CC[C@@]12O[C@H]1C[C@H](C)CN[C@H]1[C@@H]2C	-3.17% [at 11.4 µM] (inactive)	–
CCCN(CCC)[C@@H]1CCc2cccc(O)c2C1	inactive	–
Nc1ccc(S(=O)(=O)c2ccc(NCN3C(=O)NC(=O)C(=O)C3=O)cc2)cc1	7.48% [at 11.4 µM] (inactive)	–
COc1cc(C(=O)OC2C[C@H]3CC[C@@H](C2)N3C)ccc1O (stereo not given in full)	7.43% [at 25.6 µM] (inactive)	–
CNC(=O)OCC[N+](C)(C)C	5.87% (inactive)	–
O=C(O)/C=C(\CC(=O)O)C(=O)O	-16.9% [at 11.4 µM] (inactive)	–

SMILES	activity, negative = inhibition	AC50
O=C(O)C[C@H]1NCc2cc3ccccc3nc21	-0.422% [at 11.4 µM] (inactive)	–
CC(=O)OC1=CC2=CC[C@H]3[C@H]4CCC(=O)[C@@]4(C)CC(=O)[C@]3(S)[C@]2(C)CC1	4.96% [at 11.4 µM] (inactive)	–
C=C[C@]12CN(C)[C@H]3C1[C@@]1(C(=O)Nc4ccccc41)[C@H]1C[C@H]2[C@H]3CO1	-13.2% [at 25.6 µM] (inactive)	–
CN(C)CCC(=O)[C@@]1(O)CC[C@H]2[C@H]3CC=C4C[C@@H](O)CC[C@]4(C)[C@H]3CC[C@]21C	–	2510 nM (active)
C[C@@]12CC[C@@H]3[C@H](CCC4=CC(=O)CC[C@]43C)[C@@H]1CC[C@@H]2C(=O)COS(=O)(=O)c1ccc(Br)cc1	-18.3% [at 11.4 µM] (inactive)	–
c1cc(CN2CCCC3(CCNCC3)C2)ccn1	-28.9% (inactive)	–
COC(=O)C[C@](O)(CCCC(C)(C)O)C(=O)O[C@@H]1C(OC)=C[C@]23CCCN2CCc2cc4c(cc2[C@H]13)OCO4	-18% (inactive)	–
C[C@@H]1CC[C@@H]2N(C1)C[C@H]1[C@@](O)([C@H](O)C[C@]3(O)[C@H]4CC[C@H]5[C@]6(O)O[C@]4(C[C@]13O)[C@@]5(C)CC[C@@H]6O)[C@@]2(C)O	-2.76% [at 11.4 µM] (inactive)	–
O=[N+]([O-])O[C@H]1CO[C@H]2[C@H]1OC[C@@H]2O[N+](=O)[O-]	28.9% [at 25.6 µM] (inactive)	–
CN(CCc1ccc(Cl)c(Cl)c1)[C@H]1CCCC[C@H]1N1CCCC1	-18.7% (inactive)	–
CCCCc1nc2ccccc2c(=O)n1-c1ccc(Cl)cc1[N+](=O)[O-]	-8.02% (inactive)	–
Cc1nc2ccccc2c(=O)n1-n1cnnc1	-22.4% (inactive)	–
NC(N)=NS(=O)(=O)c1ccc(N)cc1	8.95% [at 25.6 µM] (inactive)	–
CN1C(=O)CCS(=O)(=O)[C@H]1c1ccc(Cl)cc1	2.23% (inactive)	–
CC(C)Oc1cc(-n2c(=S)[nH]c3ccccc3c2=O)c(Cl)cc1Cl	–	2240 nM (active)
CN(C)CCCc1c[nH]c2ccccc12	-1.95% [at 11.4 µM] (inactive)	–
Cc1ccc(C2(c3ccc(C)c(O)c3C)CCN(C)CC2)c(C)c1O	7.08% [at 11.4 µM] (inactive)	–
O=c1[nH]cnc2[nH]cc(CN3CCCCC3)c12	-6.24% [at 11.4 µM] (inactive)	–
O=C(c1ccccc1F)c1cn(CC(=O)N2CCOCC2)c2ccccc12	–	11200 nM (active)
O=C(O)CN1CCN(CC(=O)O)CC(=O)[O][Hg][O]C(=O)C1	–	1260 nM (active)
CCN(CC)C1=NC(=[N+](CC)CC)c2ccccc21	-31.7% (inactive)	–
CCCCCCCC/C=C\CCCCCCCC(N)=O	-12.7% (inactive)	–
CC(=O)OCC(=O)[C@@H]1CC[C@H]2[C@H]3CC[C@H]4C[C@@H](O)CC[C@]4(C)[C@@H]3C(=O)C[C@@]12C	-29% [at 25.6 µM] (inactive)	–
O=NN(Cc1ccc(Cl)cc1)[C@@H](C(=O)O)c1ccccc1	-22.5% [at 11.4 µM] (inactive)	–
c1ccc2c(c1)Sc1ccccc1N2C[C@H]1CN2CCC1CC2	8.95% [at 11.4 µM] (inactive)	–
O=C1NC(=O)N(CCNc2ncc(C(F)(F)F)cc2Cl)C(=O)C1/C=N/OCc1c(F)cccc1Cl (stereo not given)	–	794 nM (active)
Cc1o[nH]c(=O)c1C[C@H](N)C(=O)O	–	inactive and 10 µM (active)
